Targets with a hit are over-represented here; the source holds about 7,900 in all. About 0.6% of all pairs of compound and target were hits.
The molecules below were run against AAGAB (UniProt Q6PD74) (assay: log2 fold change, soluble protein after heating vs DMSO (PISA); higher = thermal stabilisation; K562 cells, 10 uM, 30 min; active = over 0.2 and 3.5 SD of the protein, either way, in both replicates (recomputed)).
Summary of the method: (§1)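 For each measurement, 10 μM compound was applied for 30 min to K562 cells at 2×10^6 cells/mL. Aliquots were heated for 3 min across 48°C-58°C, pooled, and extracted in PBS with 0.5% NP-40 at 4°C; the supernatant after 21,000xg for 90 min was soluble protein. This was quantified by TMTpro 16plex LC-MS/MS with channel sums equalised, and thermal stability was reported relative to control samples from duplicates, on a log2 fold-change scale.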

Chain of AAGAB (Q6PD74 whole entry, looked up): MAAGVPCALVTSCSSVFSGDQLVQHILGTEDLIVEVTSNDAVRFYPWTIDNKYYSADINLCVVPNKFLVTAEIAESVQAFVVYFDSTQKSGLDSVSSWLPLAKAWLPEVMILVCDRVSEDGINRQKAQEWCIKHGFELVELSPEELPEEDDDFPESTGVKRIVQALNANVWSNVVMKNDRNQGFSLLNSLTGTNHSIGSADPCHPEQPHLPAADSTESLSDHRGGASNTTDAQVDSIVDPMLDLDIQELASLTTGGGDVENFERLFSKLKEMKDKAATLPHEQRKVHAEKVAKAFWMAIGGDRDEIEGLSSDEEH

**Q.** With O=C(N[C@@H](COc1ccc2[nH]c(=O)[nH]c2c1)c1ccccc1)c1cccn(Cc2ccc(F)c(F)c2)c1=O as the molecule, how does the log2 fold change read?
**A.** The log2 fold change was -0.025 (inactive).

**Q.** Cc1sc2c(c1C)C(c1ccc(Cl)cc1)=N[C@@H](CC(N)=O)c1nnc(C)n1-2 was tested. Which log2 fold change did it give?
**A.** Its log2 fold change is 0.044 (inactive).

**Q.** Cc1ccccc1-n1c(Cn2cnc3c(N)ncnc32)nc2cccc(C)c2c1=O was tested. Which log2 fold change did it give?
**A.** Its log2 fold change is 0.198 (inactive).

**Q.** With c1ccc([C@@H]2C[C@H]2NC2CCNCC2)cc1 as the molecule, how does the log2 fold change read?
**A.** Its log2 fold change is 0.038 (inactive).

**Q.** How did the log2 fold change turn out when Cc1sc2c(c1C)C(c1ccc(Cl)cc1)=N[C@@H](CC(=O)OC(C)(C)C)c1nnc(C)n1-2 was run?
**A.** The log2 fold change was -0.03 (inactive).

These molecules were tested against AAK1 (UniProt A0A096LP25) in the same assay as above.
Summary of the method: as §1

**Q.** How did the log2 fold change turn out when O=C(N[C@@H](COc1ccc2[nH]c(=O)[nH]c2c1)c1ccccc1)c1cccn(Cc2ccc(F)c(F)c2)c1=O was run?
**A.** Its log2 fold change is -0.056 (inactive).

**Q.** Which log2 fold change does the source give for Cc1sc2c(c1C)C(c1ccc(Cl)cc1)=N[C@@H](CC(N)=O)c1nnc(C)n1-2 here?
**A.** The log2 fold change was -0.041 (inactive).

**Q.** How did the log2 fold change turn out when Cc1ccccc1-n1c(Cn2cnc3c(N)ncnc32)nc2cccc(C)c2c1=O was run?
**A.** The log2 fold change was -0.046 (inactive).

**Q.** For c1ccc([C@@H]2C[C@H]2NC2CCNCC2)cc1, which log2 fold change is on record?
**A.** The log2 fold change was 0.072 (inactive).

**Q.** Which log2 fold change does the source give for Cc1sc2c(c1C)C(c1ccc(Cl)cc1)=N[C@@H](CC(=O)OC(C)(C)C)c1nnc(C)n1-2 here?
**A.** Its log2 fold change is -0.024 (inactive).

These molecules were tested against AAK1 (UniProt Q2M2I8) in the same assay as above.
Summary of the method: as §1

Chain of AAK1 (UniProt Q2M2I8) (Q2M2I8 whole entry, looked up): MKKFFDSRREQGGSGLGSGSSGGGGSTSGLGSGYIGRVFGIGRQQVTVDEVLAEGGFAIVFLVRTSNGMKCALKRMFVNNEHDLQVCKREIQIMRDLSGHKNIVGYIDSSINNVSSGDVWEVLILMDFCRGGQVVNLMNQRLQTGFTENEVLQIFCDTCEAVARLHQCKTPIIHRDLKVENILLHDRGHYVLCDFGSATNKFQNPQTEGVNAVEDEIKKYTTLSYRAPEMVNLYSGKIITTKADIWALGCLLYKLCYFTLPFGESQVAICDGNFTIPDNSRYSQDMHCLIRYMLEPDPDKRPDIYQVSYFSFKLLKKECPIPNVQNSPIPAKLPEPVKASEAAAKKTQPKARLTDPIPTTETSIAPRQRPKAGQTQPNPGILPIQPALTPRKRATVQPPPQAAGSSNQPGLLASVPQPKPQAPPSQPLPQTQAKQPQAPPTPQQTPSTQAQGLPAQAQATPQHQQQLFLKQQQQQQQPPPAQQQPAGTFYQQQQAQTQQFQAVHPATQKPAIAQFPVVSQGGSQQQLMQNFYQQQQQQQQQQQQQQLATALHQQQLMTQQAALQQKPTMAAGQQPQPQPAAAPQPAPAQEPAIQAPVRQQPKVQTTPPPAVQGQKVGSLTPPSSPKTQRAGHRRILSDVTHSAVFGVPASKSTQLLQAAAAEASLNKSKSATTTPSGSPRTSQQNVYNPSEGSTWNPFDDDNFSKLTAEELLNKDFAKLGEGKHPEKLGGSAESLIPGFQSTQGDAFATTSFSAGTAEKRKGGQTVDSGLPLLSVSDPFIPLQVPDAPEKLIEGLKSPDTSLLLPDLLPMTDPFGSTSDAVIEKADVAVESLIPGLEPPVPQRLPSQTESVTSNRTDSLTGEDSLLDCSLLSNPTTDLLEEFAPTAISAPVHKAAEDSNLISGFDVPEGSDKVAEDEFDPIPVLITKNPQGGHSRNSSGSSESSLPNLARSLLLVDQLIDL

**Q.** How did the log2 fold change turn out when O=C(N[C@@H](COc1ccc2[nH]c(=O)[nH]c2c1)c1ccccc1)c1cccn(Cc2ccc(F)c(F)c2)c1=O was run?
**A.** Its log2 fold change is 0.02 (inactive).

**Q.** For Cc1sc2c(c1C)C(c1ccc(Cl)cc1)=N[C@@H](CC(N)=O)c1nnc(C)n1-2, which log2 fold change is on record?
**A.** Its log2 fold change is 0.039 (inactive).

**Q.** Which log2 fold change does the source give for Cc1ccccc1-n1c(Cn2cnc3c(N)ncnc32)nc2cccc(C)c2c1=O here?
**A.** Its log2 fold change is 0.083 (inactive).

**Q.** c1ccc([C@@H]2C[C@H]2NC2CCNCC2)cc1 was tested. Which log2 fold change did it give?
**A.** The log2 fold change was -0.017 (inactive).

**Q.** How did the log2 fold change turn out when Cc1sc2c(c1C)C(c1ccc(Cl)cc1)=N[C@@H](CC(=O)OC(C)(C)C)c1nnc(C)n1-2 was run?
**A.** The log2 fold change was -0.217 (inactive).

Reference: the supplement of paper PMC10849652
